Experimental data from PubChem BioAssay (NCI).
Compounds without any hit were thinned out: in the full panel of roughly 83,000, 20% have a hit.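 A percent growth of 40 corresponds to 60% growth inhibition; 0 means no net growth; -100 means all cells died. Active threshold: below 10.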 Calls of active or inactive are those of the source.

Tests used:
Test in all cases: NCI-60 one-dose screen, 48 h (100 = growth as untreated, 0 = no growth, -100 = all killed)
Settings in all cases: 10 µM unless noted
SK-MEL-2 melanoma = test system: SK-MEL-2 melanoma
EKVX NSCLC = test system: EKVX NSCLC
SN12C renal = test system: SN12C renal
UO-31 renal = test system: UO-31 renal
TK-10 renal = test system: TK-10 renal
ACHN renal = test system: ACHN renal
CAKI-1 renal = test system: CAKI-1 renal
A498 renal = test system: A498 renal
CCRF-CEM leukemia = test system: CCRF-CEM leukemia
MOLT-4 leukemia = test system: MOLT-4 leukemia

Measured: growth

CN(C)C/C=C/C(=O)Nc1cc2c(Nc3ccc(F)c(Cl)c3F)ncnc2cc1OCCOC(F)F
inactive: SK-MEL-2 melanoma 44.1% | EKVX NSCLC 12.4% | CCRF-CEM leukemia 26.3%
active: SN12C renal 2.22% | UO-31 renal 4.31% | TK-10 renal 9.78% | ACHN renal -7.73% | CAKI-1 renal -15.3% | A498 renal -47.7% | MOLT-4 leukemia 4.26%

c1cncc(CNc2ccccc2-c2nnc(Nc3ccc4c(c3)OCCO4)o2)c1
inactive: SK-MEL-2 melanoma 15.8% | EKVX NSCLC 49.8% | SN12C renal 37.7% | UO-31 renal 47.1% | TK-10 renal 63.1% | ACHN renal 40.4% | CAKI-1 renal 34.3% | A498 renal 11.3% | CCRF-CEM leukemia 14% | MOLT-4 leukemia 22.1%

COc1ccccc1OCC(=O)Nc1sc2c(c1C(N)=O)CCC2
inactive: SK-MEL-2 melanoma 37.5% | EKVX NSCLC 99.9% | SN12C renal 64.2% | UO-31 renal 26.5% | TK-10 renal 104% | ACHN renal 32.2% | CAKI-1 renal 63.7% | A498 renal 67.1% | CCRF-CEM leukemia 24.3% | MOLT-4 leukemia 26%

NC(=O)c1c(NC(=O)c2ccc(OCC3CCCO3)cc2)sc2c1CCCC2 (stereo not given)
inactive: SK-MEL-2 melanoma 84.9% | EKVX NSCLC 89.6% | SN12C renal 90.7% | UO-31 renal 35% | TK-10 renal 126% | ACHN renal 106% | CAKI-1 renal 108% | A498 renal 86.5% | CCRF-CEM leukemia 79.9% | MOLT-4 leukemia 99.3%

O=C(/C=C/CN1CCCCC1)Nc1cc2c(Nc3ccc(F)c(Cl)c3F)ncnc2cc1OCCOC(F)F
active: SN12C renal 7.28% | TK-10 renal 8.8% | ACHN renal 5.75% | CAKI-1 renal 5.99% | A498 renal -21.7% | MOLT-4 leukemia 1.31%
inactive: SK-MEL-2 melanoma 36.1% | EKVX NSCLC 11.8% | UO-31 renal 10.4% | CCRF-CEM leukemia 24.6%

CCCCC[C@@H]1Cc2cc(O)c(C(=O)O)c3c2[C@H](C[C@@]2(CCCO2)O3)O1
inactive: SK-MEL-2 melanoma 67.4% | EKVX NSCLC 108% | SN12C renal 104% | UO-31 renal 44.7% | TK-10 renal 129% | ACHN renal 108% | CAKI-1 renal 102% | A498 renal 133% | CCRF-CEM leukemia 94.5% | MOLT-4 leukemia 62.6%

CCn1cc(C2NC(=O)c3cc(F)ccc3N2)c2cccc(Cl)c21 (stereo not given)
active: A498 renal -11.4% | CCRF-CEM leukemia 5.2%
inactive: SK-MEL-2 melanoma 17.5% | EKVX NSCLC 37.6% | SN12C renal 29.8% | UO-31 renal 42.6% | TK-10 renal 50.4% | ACHN renal 33.5% | CAKI-1 renal 34% | MOLT-4 leukemia 10.8%

NC(N)=NC(N)=Nc1ccccc1-c1ccccc1
inactive: SK-MEL-2 melanoma 109% | EKVX NSCLC 111% | SN12C renal 105% | UO-31 renal 99.3% | TK-10 renal 108% | ACHN renal 106% | CAKI-1 renal 89.8% | A498 renal 113% | CCRF-CEM leukemia 113% | MOLT-4 leukemia 98.6%

N#CC1=C(N)n2nc(-c3ccncc3)nc2NC1c1cccc2ccccc12 (stereo not given)
inactive: SK-MEL-2 melanoma 96.3% | EKVX NSCLC 71.7% | SN12C renal 96.6% | UO-31 renal 58.1% | TK-10 renal 103% | ACHN renal 95.2% | CAKI-1 renal 69% | A498 renal 89.8% | CCRF-CEM leukemia 87.7% | MOLT-4 leukemia 86.4%

CC(C)N(Cc1ccc(CN(C(=O)CCl)C(C)C)cc1)C(=O)CCl
active: UO-31 renal -83.6% | ACHN renal 5.84% | CCRF-CEM leukemia -29.4% | MOLT-4 leukemia 8.54%
inactive: SK-MEL-2 melanoma 44.9% | EKVX NSCLC 82.6% | SN12C renal 15.4% | TK-10 renal 70.5% | CAKI-1 renal 33.6% | A498 renal 88.2%

O=c1oc2c([nH]c3ccc4ccccc4c32)c2ccccc12
inactive: SK-MEL-2 melanoma 107% | EKVX NSCLC 85.4% | SN12C renal 106% | UO-31 renal 128% | TK-10 renal 127% | ACHN renal 110% | CAKI-1 renal 109% | A498 renal 106% | CCRF-CEM leukemia 97.6% | MOLT-4 leukemia 85.2%
